# BAZ2B block: BAZ2B (human) inhibition; Q9UIF8; AlphaScreen BAZ2B-H3K14Ac peptide displacement; Potency, µM (titrated, usually from 114 µM), without a hit: at the highest dose activity change, negative = inhibition, actives largely listed as inhibitors; actives 4.4% (n = 360,000); AID 504333; note: potency is the fitted concentration of half-maximal effect; % is set by controls: 0 for no effect and ±100 for the full control effect; nearly all actives have a fitted effect of over 60% in size
# Target sequence (Q9UIF8 whole entry, looked up): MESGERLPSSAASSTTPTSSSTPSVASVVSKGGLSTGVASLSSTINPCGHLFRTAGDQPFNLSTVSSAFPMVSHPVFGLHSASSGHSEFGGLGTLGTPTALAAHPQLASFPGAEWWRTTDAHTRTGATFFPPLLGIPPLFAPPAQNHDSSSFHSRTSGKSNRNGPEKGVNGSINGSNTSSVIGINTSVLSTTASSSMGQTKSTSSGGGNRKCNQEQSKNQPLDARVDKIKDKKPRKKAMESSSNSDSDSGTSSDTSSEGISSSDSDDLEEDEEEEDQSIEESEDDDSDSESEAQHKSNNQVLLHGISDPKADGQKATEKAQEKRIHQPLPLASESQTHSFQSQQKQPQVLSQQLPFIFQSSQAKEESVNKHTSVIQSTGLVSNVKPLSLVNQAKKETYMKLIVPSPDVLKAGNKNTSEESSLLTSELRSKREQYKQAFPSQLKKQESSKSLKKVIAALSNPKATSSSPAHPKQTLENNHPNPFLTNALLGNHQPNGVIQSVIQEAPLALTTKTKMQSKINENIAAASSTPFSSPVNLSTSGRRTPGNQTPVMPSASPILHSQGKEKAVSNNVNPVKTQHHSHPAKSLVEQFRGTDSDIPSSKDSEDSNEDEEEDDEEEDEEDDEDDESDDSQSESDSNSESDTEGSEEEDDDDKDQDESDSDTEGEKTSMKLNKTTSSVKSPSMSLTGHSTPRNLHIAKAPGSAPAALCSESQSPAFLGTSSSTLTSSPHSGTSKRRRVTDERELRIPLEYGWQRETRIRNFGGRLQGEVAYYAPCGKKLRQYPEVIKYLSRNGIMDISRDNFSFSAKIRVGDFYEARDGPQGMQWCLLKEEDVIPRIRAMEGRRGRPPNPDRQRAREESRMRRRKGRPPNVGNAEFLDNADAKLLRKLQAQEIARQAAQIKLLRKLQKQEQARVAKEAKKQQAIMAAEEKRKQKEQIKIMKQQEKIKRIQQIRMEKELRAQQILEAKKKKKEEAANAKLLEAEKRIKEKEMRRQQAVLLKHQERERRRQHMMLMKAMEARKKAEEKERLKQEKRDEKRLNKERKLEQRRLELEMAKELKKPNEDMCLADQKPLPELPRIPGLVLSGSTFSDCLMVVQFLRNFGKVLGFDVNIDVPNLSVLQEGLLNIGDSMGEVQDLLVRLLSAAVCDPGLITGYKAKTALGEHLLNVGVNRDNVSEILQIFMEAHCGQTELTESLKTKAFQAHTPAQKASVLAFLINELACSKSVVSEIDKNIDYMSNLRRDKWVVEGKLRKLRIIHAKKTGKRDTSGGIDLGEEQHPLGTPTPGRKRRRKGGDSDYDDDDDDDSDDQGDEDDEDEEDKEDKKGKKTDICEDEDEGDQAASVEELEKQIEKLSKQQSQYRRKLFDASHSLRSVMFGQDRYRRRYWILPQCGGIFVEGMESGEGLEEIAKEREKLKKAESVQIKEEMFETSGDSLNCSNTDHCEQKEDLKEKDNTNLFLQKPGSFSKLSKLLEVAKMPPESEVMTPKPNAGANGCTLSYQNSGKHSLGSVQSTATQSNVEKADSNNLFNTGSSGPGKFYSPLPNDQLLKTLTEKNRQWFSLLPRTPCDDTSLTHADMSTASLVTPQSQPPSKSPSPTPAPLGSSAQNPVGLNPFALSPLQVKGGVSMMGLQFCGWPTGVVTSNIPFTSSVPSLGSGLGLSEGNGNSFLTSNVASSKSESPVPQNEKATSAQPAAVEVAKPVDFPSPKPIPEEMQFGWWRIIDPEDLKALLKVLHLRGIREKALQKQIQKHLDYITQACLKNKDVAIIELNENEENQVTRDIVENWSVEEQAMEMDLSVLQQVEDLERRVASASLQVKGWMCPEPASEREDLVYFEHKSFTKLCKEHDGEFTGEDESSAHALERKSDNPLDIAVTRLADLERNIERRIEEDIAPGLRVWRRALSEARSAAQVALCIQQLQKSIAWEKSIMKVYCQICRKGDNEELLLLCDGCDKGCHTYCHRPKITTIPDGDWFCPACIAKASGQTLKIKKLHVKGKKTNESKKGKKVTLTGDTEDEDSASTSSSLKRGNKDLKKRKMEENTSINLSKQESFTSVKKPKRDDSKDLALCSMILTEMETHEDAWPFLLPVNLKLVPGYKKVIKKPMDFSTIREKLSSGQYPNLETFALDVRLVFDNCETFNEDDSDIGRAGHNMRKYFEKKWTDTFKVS
#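 AlphaScreen displacement: compounds (up to 110uM) incubated 30 min at room temperature with a preformed 50 nM BAZ2B/50 nM biotinylated H3K14Ac peptide complex in PBS pH 7.4 with Tween-20. Donor and acceptor beads at 10 ug/mL final added, 20 min light-protected before reading.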
# PI5P4K alpha inh: blocks human PI5P4K alpha kinase activity | P48426 | PI5P4Kalpha enzyme, ADP-Glo luminescence, 60 min; hits give low values | max response, % | actives 1.2% (n = 330,000) | AID 652105; active = max response of -50% or lower; inconclusive = between -30% and -50%; inactive = -30% or higher; note: value at the top dose of about 77 µM; % is set by controls: 0 for no effect and ±100 for the full control effect
#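 ADP-Glo luminescence end-point read after a 60 min room-temperature kinase reaction of PI5P4Kalpha plus substrate, initiated with ATP at 5 microM final. Buffer: 0.038 M HEPES pH 7.4, EGTA, 0.1% CHAPS, 5% DMSO.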
# PLK1 PBD block: blocks phosphopeptide binding to human PLK1 polo-box domain; P53350; Plk1 PBD binding of FITC phosphopeptide, fluorescence polarization; Potency, µM, inactives show max response, negative = inhibition, actives largely listed as inhibitors; actives 2.8% (n = 360,000); AID 720504; note: potency is the fitted concentration of half-maximal effect; series mostly up to about 57 µM; % is set by controls: 0 for no effect and ±100 for the full control effect; nearly all actives have a fitted effect of over 65% in size
# G9a inh: G9a (human) methyltransferase inhibition; Potency, µM (highest dose often 102 µM), without a hit: at the top dose activity, negative = inhibition, most hits filed as inhibitors; actives 8.8% (n = 350,000); AID 504332; G9a H3K9 monomethylation, AlphaScreen, 2 h; note: potency is the fitted concentration of half-maximal effect; % is set by controls: 0 for no effect and ±100 for the full control effect; nearly all actives have a fitted effect of over 75% in size
#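 G9a (20 nM) preincubated 15 min RT with compounds, then 500 nM biotinylated H3K9 peptide and 20 uM SAM added; 2 h RT reaction. Monomethyl-H3K9 product detected by AlphaScreen with anti-H3K9me1 antibody, streptavidin donor and anti-rabbit IgG acceptor beads.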
# HP1b chromo inh: blocks HP1-beta chromodomain binding to methylated histone tails | AlphaScreen HP1-beta / biotin-H3K9me3 peptide binding | Potency, µM (highest dose often 114 µM), for inactives: top-dose activity change, negative = inhibition, hits mostly inhibitors | actives 0.56% (n = 390,000) | AID 540317; note: potency is the fitted concentration of half-maximal effect; nearly all actives have a fitted effect of over 70% in size
#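 AlphaScreen: HP1-beta (50 nM) preformed 30 min with biotin-H3(1-18)K9me3 peptide (50 nM) in PBS pH 7.4, 0.01% Tween-20. Compound added for 30 min at RT, then streptavidin donor/nickel chelate acceptor beads (10 ug/mL) for 30 min.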
# JMJD2A Tudor: JMJD2A Tudor domain (human) inhibition; AlphaScreen JMJD2A-Tudor / H3K4me3 peptide binding; AID 504339; Potency, µM (titrated, usually from 114 µM), without a hit: at the highest dose activity change, negative = inhibition, most hits filed as inhibitors; O75164; actives 4.4% (n = 390,000); note: potency is the fitted concentration of half-maximal effect; % is set by controls: 0 for no effect and ±100 for the full control effect; nearly all actives have a fitted effect of over 50% in size
# An asterisk follows results filed as active; ? = inconclusive; . = no result shown; [ ] = dose if it differs, or a comment. The list is not random: actives were taken first. Their share in the collection is about 12%. Unless noted, calls come from the whole dose curve; as a rule, active = well fitted curve in the direction sought with a large enough effect; inconclusive = small, poorly fitted or top-dose-only effect, or another doubt; inactive = no such curve, though single readings can be large; an effect the other way counts as inactive or inconclusive.
SMILES,BAZ2B block,PI5P4K alpha inh,PLK1 PBD block,G9a inh,HP1b chromo inh,JMJD2A Tudor
COc1ccccc1C(c1nnnn1Cc1ccco1)N1CCN(c2cccc(C)c2C)CC1 (stereo not drawn),-6%,0,-23%,-16%[59 µM],?,-21%[57.1 µM]
CCCSc1nc2sc3c(c2c(=O)[nH]1)CC(C)CC3 (stereo not drawn),-18%,6,-2%,-4%,24%,-14%
Cc1ccsc1/C=C1\SC(=S)N(CC2CCCO2)C1=O (stereo not drawn),10µM*,-1,-3%,5µM*,45µM*,10µM*
COc1cccc(Cn2c(CNS(=O)(=O)c3ccc(C(C)(C)C)cc3)nc3cccnc32)c1,-2%,.,.,-3%[59 µM],31%[57 µM],-21%
O=C(O)c1ccc(NC(=S)NC(=O)C(c2ccccc2)c2ccccc2)cc1,-27%,2,-20%,-3%,1%,-17%
CCc1ccc(-c2cn3c(n2)sc2cc(C(=O)NCCc4ccc(OC)cc4OC)ccc23)cc1,-3%,.,.,3%[59 µM],39%,-1%
Cc1cc(C)n(CCc2nc(-c3cc4ccccc4o3)cs2)n1,.,6,-18%,16%[59 µM],14%,-2%
Cc1nnc(NC(=O)C2CCN(C(=O)c3ccco3)CC2)s1,4%,3,-26%,?,-13%,-4%
Cc1ccc(NC(=O)C(NC2CCCc3ccccc32)c2ccccc2)c([N+](=O)[O-])c1 (stereo not drawn),45µM*,4,-12%,11µM*,25µM*,4.5µM*
COc1ccc(NC(=O)c2cc(-c3ccc(F)cc3)no2)cc1OC,-37%,.,.,?,-8%,?
COc1ccc2cnnc(SCC(=O)Nc3ccc(C(=O)O)cc3)c2c1OC,?,-66*,-8%,?,19%,-10%
COc1cc(/C=C(\C#N)c2nc3ccccc3n2C)cc(OC)c1O,-36%,-28,68%,22µM*,2%,-26%
Cc1c(C(=O)N2CCN(S(=O)(=O)c3ccc(F)cc3)CC2)oc2ccccc12,0%,-8,1%,50µM*,17%,-15%
O=C(OCC(=O)N1CCCC1=O)c1cc2ccccc2o1,3%,-30,21µM*,12%[2.33 µM],-14%[57 µM],-28%
CCOc1ccc(S(=O)(=O)N2CCOCC2)cc1NC(=O)c1ccc(N2CCCC2=O)cc1,-4%,-18,-5%,32µM*,18%,-8%
O=C(CCN1C(=O)C2C3C=CC(C3)C2C1=O)Nc1nccs1 (stereo not drawn),-2%,-7,30µM*,-25%,-5%,11%[11.4 µM]
CCCOc1cc(N(CC)CC)ccc1/C=C(/C#N)c1nc2ccc(C)cc2[nH]1,?,3,20%,20µM*,1%,-29%
COc1ccc(/C=C2\CCc3c2nc2ccccc2c3C(=O)O)cc1OC,-2%,-6,-29%,?,46%,-5%
CCC1C(=O)CC(c2ccco2)NC1c1ccco1 (stereo not drawn),9%,2,-7%,-15%[59 µM],27%,-10%
CS(=O)(=O)N1CCC(C(=O)N2CCN(c3ccccc3F)CC2)CC1,-1%,-22,19µM*,2%[59 µM],-12%,?
CC(O)CNc1ncnc2nc[nH]c12 (stereo not drawn),5%,1,-1%,11%[2.33 µM],41%,-6%
O=C(NC1CCCC1)c1c(O)nc2sccn2c1=O,1%,-4,-5%,?,31%,-16%
Cc1ccc(Nc2nc(N)nc(CSc3nnnn3-c3ccccc3)n2)cc1,?,-11,-6%,12%[12.7 µM],130%,89µM*
N#C/C=C1/NC(=O)c2ccccc2S1,?,?,4%,45µM*,16%,-24%
COc1ccc(CCNC(=O)CNCCc2ccc(F)cc2)cc1,79µM*,0,-17%,-18%,-19%,22µM*
SMILES,BAZ2B block,PI5P4K alpha inh,PLK1 PBD block,G9a inh,HP1b chromo inh,JMJD2A Tudor
Cc1cc(C)nc(SCC(=O)Nc2ccc(N3CCOCC3)cc2)n1,-5%,.,-4%,11µM*,51%,-8%
CCS(=O)(=O)N1Cc2cc(C(=O)N(C)C)nc(-c3cccc(-c4ccc(F)cc4)c3)c2[C@@H]1CCO,.,-3,-6%,.,.,.
O=C(Nc1ccc(Cc2ccc(NC(=O)C3CC3)cc2)cc1)C1CC1,.,-7,27µM*,-1%,16%,-24%
CCCCNC(=O)C1C(c2ccc(OC)cc2)=Nc2ccccc2N1C(=O)Cc1cc(OC)cc(OC)c1 (stereo not drawn),.,-4,-12%,.,.,.
CCN(CC)C(=O)c1sc2nc(Cc3ccccc3)[nH]c(=O)c2c1C,-21%,-29,30µM*,?,2%,?
C/C(=N\NC(=O)CN1CCN(c2ccc(F)cc2)CC1)c1ccco1,.,-4,-2%,.,8%,-11%
c1ccc(-c2nnc(NC3=NCCC3)o2)cc1,-3%,-9,24µM*,10%[59 µM],13%,-13%
CCN1CCN(c2nc(-c3cccnc3)nc3ccccc23)CC1,-34%,.,-8%,?,5%,89µM*
CCOc1ccc(OCC)c(NC(=O)CCNS(=O)(=O)c2cc(Br)cnc2N)c1,-37%,10,-17%,-46%,22%,-24%
O=C(c1ccco1)N1CCN(S(=O)(=O)c2ccccc2[N+](=O)[O-])CC1,-20%,-13,30µM*,-22%,-9%,-10%[11.4 µM]
O=C(Nc1cccc(Cl)c1)c1ccc(S(=O)(=O)NCC2CCCO2)cc1 (stereo not drawn),-14%,-1,-2%,19%,31%,-13%
COc1cc(C)ccc1OCC(=O)OCC(=O)c1cc(C)n(CC2CCCO2)c1C (stereo not drawn),-32%,-3,4%,25%[12.7 µM],-4%,-8%
C#CCOCCOCCOCCNc1nc(N2CCN(C(=O)CCCCCCCCCCNC(=O)[C@H](CCCCN)n3cc(C[C@@H](C)CC)nn3)CC2)nc(N2CCN(C(=O)CCCCCCCCCCNC(=O)[C@H](CCCN=C(N)N)n3cc(C[C@@H](C)CC)nn3)CC2)n1,50µM*,-90*,9%,-38%[2.33 µM],50µM*,35µM*
COc1ccc(/C=N/n2c(-c3n[nH]c4c3CCC4)n[nH]c2=S)c(OC)c1OC,-10%,-23,?,1.3µM*,?,4.5µM*
CC1C2(C)OC(=N)C(C#N)(C(C)O2)C1(C#N)C#N (stereo not drawn),-24%,-3,-28%,71µM*,68%,-7%
COc1ccc(C(CNC(=O)C(=O)Nc2ccc3c(c2)OCO3)N2CCN(C)CC2)cc1 (stereo not drawn),10%,0,-5%,-26%[59 µM],19%,-6%
Oc1c(C(c2ccc(F)cc2)N2CCc3ccccc3C2)sc2ncnn12 (stereo not drawn),10%,-11,?,7.9µM*,22%,?
Cc1cc2oc(C(=O)N(Cc3ccccc3F)C3CCS(=O)(=O)C3)c(C)c2cc1Cl (stereo not drawn),-19%,.,.,-47%[59 µM],36%,-20%
CCN(C(=O)COC(=O)CCOc1cc(C)ccc1C)c1c(N)n(Cc2ccccc2)c(=O)[nH]c1=O,.,0,2%,.,47%,-5%
CCOC(=O)C1(Cc2cccc(Cl)c2)CCCN(C(=O)c2ccc(COC)s2)C1 (stereo not drawn),3%,15,2%,.,29%,1%

# From PubChem BioAssay
